Measurements published in the supplement of paper PMC6555819.

test system: VDR:RXRa (NR concentration 270 nM, RXRa partner concentration 90 nM); assay: PBM binding z-score (relative to random genomic background probes); higher = stronger binding; sequences stand for … in GC…GCGATTGACAGCGTAGAATGAAGG
Protocol: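 Protein-binding microarray (Agilent 4x180K custom design, double-stranded 60-nt probes: 5' GC cap, 34-nt variable region, 24-nt constant primer region; full probe sequence given). Purified or IVT nuclear receptor:RXRα heterodimers (3:1 NR:RXRα, mostly 270:90 nM) or homodimers were incubated for 1 h in PBS with 2% milk and no ligand, then detected with Alexa488 antibodies. Fluorescence from o1-orientation probes (~5 replicates averaged) was converted to z-scores against 500 random hg19 background probes. Variable regions are seed direct-repeat (DR0–DR5) sites, all their single-nucleotide variants and half-site ablations.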

Sequence	PBM binding z-score
CGAACGAGGGCATGAATTGATAGCAAATGCCGAT	0.33
CCGACTGGGGCAGAAAGGTTACAATACCATCCGG	1
ATCTCTAGGTAAAGATAGTTCAGTGATTGCAAAT	1.07
TCATATAGGTAAAAGGTGAACGTCGGTGTGGTAA	1.79
ACTAGCAGGCCGAGGGTCACTCAAGATTAGTCCG	1.52
CGTCCAAGGTCAATGCTAGTTCAGTGAAAGCATT	4.84
CCTACTGGGCCAAGGTCAATGATCAGTCAAAGCA	2.24
CCTTACGGGTCACTCCAGGATATAGCATCGGAGT	2.88
CCTAGTTGGTCAGGAGGTCACAGACCGGATATGA	3.64
CCTAGCAGGCCGGGGTCACTCAAGCATTTCGCTT	4.94
CGTCCAAGGGCAGAGAGGTCAGTGAATGCCGAGT	5.05
TCATCTAGGTAAAGGTGAAAGTCGAACGATATGA	0.95
GCTGCTAGGTCAGGTTGGTCAGCTCACGGGTACG	0.52
TCTCGGAGGACAGGAAGGTCAGAGCTTTCCAGAG	1.57
ATCGAAAGGTCGACGAGGTGAGGATACACCGTTT	5.19
TCGAGTAGGTTACCAATGGGGCATGCAGCTTTCT	-0.0716
GTACCAAGGGGAATAGGTCGTTGATGAGTAGGCG	0.104
CCCAGTTGGTCAGGAGGTCACACACCGGATATGA	3.96
GATACAGGGTCAAGGCGAGAGTACGCGTATTGAT	4.4
CTCTAAAGGTCGGTTGAGGTGAGTATACGGATAA	2.42

Sequence	PBM binding z-score
CAAACTAGGTCAAGCTCAAAGTCGGTTTGTGCCA	1.7
CGAACTAGGTCATTGACAGGACAGTGAATAGTAA	2.2
GAGACTGGGGCATCAGCAGGTTACCATAACTTAA	0.317
CAAACTAGGTCACCAAAGGTCAAAGTCGAATGAC	6.93
GCTCGGAGTACAAGGTCAGAGCTTTGTCCGTAGA	1.48
CAGCCTAGGTCAGTGCCAGTATAGGAGGAACGTT	-0.0475
CGTCCAAGGTCAGAGAGGTCAGTGAGTGCCGAGT	7.44
CCTAGCAGGCCAGAGTCACTCAAGCATTTCGCTT	-0.665
GCATATCGGTAATACAAGGTGAAAGTCCGATTGT	0.0318
CGTCCAAGGCCAGCAGGTCAGTGAAAGCGACGTG	-0.178
GTTACAGGGTCAGCTAGAGGCCAGAGTATGGAAA	3.39
CAAACTAGGTCACGAAAGGTTAAAGTCGAATGAC	5.27
TCATATAGGTAAAGGTGAAAGTGGAACGATATGA	1.05
CCGACTGGGGCAAAGGTTACCTTACTCAGTACGA	1.21
TCGAGTAGGTTACCAATTGGGCATTCAGCTTTCT	-0.197
AGAATGAGGTTATTAAGAACAGGGAATTGCGGTC	1.83
TCATATAGGTAAATGCTAGGTGTAAGTCCGATCT	0.772
CGAACGAGGGCATGACTTGATAGCAAATGCCGAT	0.573
CGTCCAAAGTCAAGGTCAGTGAAAGAGACTCGAA	2.11
TCAGACAGCTGAAGGTAACTCAGGTACGCAGTCG	0.484
